The results in this text go back to PubChem BioAssay (NCATS).

In experiment [1] the target is Glutathione peroxidase 1 (Homo sapiens) (UniProt P07203). Put plainly: Primary qHTS Assay for Inhibitors of Recombinant Selenoprotein Glutathione Peroxidase 1 (GPX1) (AID 1845191). Further: nearly all actives have a fitted effect of over 65% in size. Further: potency means the concentration at half of the fitted maximal effect. On activity, negative = inhibition: on the % scale 0 is the no-effect control and ±100 the full control effect. A digest of the protocol: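 GR-coupled assay: compounds preincubated 30 min at room temperature with GPX1, then reaction started with CHP; final 10 nM GPX1, 1 mM GSH, 0.5 mM CHP, 0.5 mM NADPH, 100 nM GR, 0.01% BSA, pH 7.5 Tris buffer. NADPH fluorescence (340/450 nm) read at 0 and 15 min.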

The target in experiment [2] is Phospholipid hydroperoxide glutathione peroxidase GPX4 (Homo sapiens) (UniProt P36969). Put plainly: Primary qHTS Assay for Inhibitors of Recombinant Selenoprotein Glutathione Peroxidase 4 (GPX4) (AID 1845192). Further: nearly all actives have a fitted effect of over 65% in size. Further: potency means the concentration at half of the fitted maximal effect. On activity change, negative = inhibition: series mostly up to about 50 µM; on the % scale 0 is the no-effect control and ±100 the full control effect. Summed up:
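GR-coupled assay: recombinant GPX4 preincubated 30 min with compound at room temperature; final 200 nM GPX4, 1 mM GSH, 0.5 mM cumene hydroperoxide, 0.5 mM NADPH, 100 nM GR, 0.01% BSA, pH 7.5 Tris. NADPH fluorescence (340/450 nm) read at 0 and 15 min.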

The target in experiment [3] is Luciferin 4-monooxygenase (Photinus pyralis) (UniProt P08659). Put plainly: Primary firefly luciferase (FLuc) qHTS assay for identification of artifact compounds. (AID 1845220). Further: nearly all actives have a fitted effect of over 60% in size.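 On activity change, negative = inhibition: series mostly up to about 54 µM; plate controls were DMSO vehicle for no effect and no enzyme for full effect.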 A digest of the protocol:
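Titrated compounds were incubated 15 min at RT, protected from light, with luciferin and ATP at 10 uM; reaction started with 10 nM FLuc, luminescence imaged at 5 min, and concentration-response fitted by Hill equation.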

Experiment [4] can be described thus: Primary fluorescence-based thiol-reactive (MSTI) qHTS assay for identification of artifact compounds. (AID 1845221). Further: nearly all actives have a fitted effect of over 65% in size. Further: potency means the concentration at half of the fitted maximal effect.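 On activity change, negative = thiol reactive: series mostly up to about 54 µM; thiol-reactive compounds lower the probe fluorescence signal.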 A digest of the protocol:
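In PBS pH 7.4 with 2% DMSO, each compound met 4 uM MSTI for one hour at ambient temperature, shielded from light, before fluorescence detection.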

Experiment [5] relates to Nanoluciferase (engineered Oplophorus gracilirostris luciferase). Put plainly: Primary Nanoluciferase (NLuc) qHTS assay for identification of artifact compounds. (AID 1845222).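 Further: NLuc secreted into diluted conditioned medium of S16 cells; series mostly up to about 54 µM; 0% = DMSO and -100% = no enzyme.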 Summed up:
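qHTS format, against NLuc in S16 cell-conditioned medium. Nano-Glo substrate 1:100 was added after 15 min at room temperature. Luminescence was taken after a further 5 min.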

Experiment [6] is described as follows: Primary redox qHTS assay for identification of artifact compounds. (AID 1845223).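 Further: 0% = DMSO and 100% = reference compound.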 Summed up:
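Amplex Red (25 uM) and HRP (250 mU/mL) in HBSS, with compounds for 15 min, then 250 uM DTT for 30 min, room temperature, dark. Fluorescence 525/598 nm read; normalized to DMSO and 10 uM DA3003; Hill fit.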

Structures are written as SMILES. A number with no mark means an inactive call. Results filed as inconclusive are left out. Calls of active or inactive are those of the source. The call rests on the fitted dose curve; in most records, active means well fitted curve in the direction sought with a large enough effect; inconclusive means small, poorly fitted or top-dose-only effect, or another doubt; inactive means no such curve, though single readings can be large; an effect the other way counts as inactive or inconclusive. Where a SMILES comes first, the peptide text is derived from it. The star is where a group is joined. AMC = Cc1cc(=O)oc2cc(N*)ccc12; Cbz = O=C(OCc1ccccc1)*

Phospholipid hydroperoxide glutathione peroxidase GPX4 (Homo sapiens), sequence (P36969 whole entry, looked up): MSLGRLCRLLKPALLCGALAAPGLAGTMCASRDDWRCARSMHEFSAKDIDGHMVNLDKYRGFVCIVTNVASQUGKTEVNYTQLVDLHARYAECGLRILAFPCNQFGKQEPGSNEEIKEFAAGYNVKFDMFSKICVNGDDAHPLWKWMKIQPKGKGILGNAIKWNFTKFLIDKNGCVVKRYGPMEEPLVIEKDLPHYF
Glutathione peroxidase 1 (Homo sapiens), sequence (P07203 whole entry, looked up): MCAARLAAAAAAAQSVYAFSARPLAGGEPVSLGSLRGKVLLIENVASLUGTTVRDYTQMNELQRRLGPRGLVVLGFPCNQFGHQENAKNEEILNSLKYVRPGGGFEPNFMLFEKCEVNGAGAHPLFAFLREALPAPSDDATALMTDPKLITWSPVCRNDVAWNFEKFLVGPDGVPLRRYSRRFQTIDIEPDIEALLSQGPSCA

Regarding `C/C=C(\C)C(=O)OC[C@H]1O[C@@H](O[C@H]2[C@@H](O[C@H]3O[C@H](COC(=O)/C(C)=C/C)[C@@H](O)[C@H](O)[C@H]3O[C@@H]3O[C@H](COC(=O)/C(C)=C/C)[C@@H](O)[C@H](OC(=O)/C(C)=C/C)[C@H]3O)O[C@H](COC(=O)/C(C)=C/C)[C@@H](O)[C@@H]2O)[C@H](O)[C@@H](O)[C@@H]1O`, the Potency entry in experiment [1] and in experiment [2] was “inactive” throughout. Besides, in experiment [3], the activity change, negative = inhibition is 3.11% [at 11.6 µM]. For the same compound, the activity change, negative = thiol reactive in experiment [4] is 8.85% [at 11.5 µM]. Also, the activity, negative = inhibition in experiment [5] is 0.483% [at 11.6 µM]. In addition, in experiment [6], the redox activity (% of DA3003) is -2.39% [at 11.5 µM].
Turning to `CC1(C)[C@@H]2CC=C(CO[C@@H]3O[C@H](CO[C@@H]4OC[C@H](O)[C@H](O)[C@H]4O)[C@@H](O)[C@H](O)[C@H]3O)[C@H]1C2`, the Potency entry in experiment [1], in experiment [2], in experiment [3], in experiment [4], in experiment [5] and in experiment [6] was “inactive” in each case.
On to `C=CC(C)(O)CC/C=C(\C)C(=O)O[C@@H]1[C@@H](O)[C@H](OC(C)(C=C)CC/C=C(\C)C(=O)O[C@@H]2O[C@H](CO)[C@@H](O)[C@H](O)[C@H]2O)O[C@H](CO)[C@H]1OC(=O)/C(C)=C/CCC(C)(O)C=C` (stereo partly drawn), for which the Potency entry in experiment [1] and in experiment [2] was “inactive” throughout. In addition, the activity change, negative = inhibition in experiment [3] is 0.429% [at 11.6 µM]. Also, the activity change, negative = thiol reactive in experiment [4] was 71.6% [at 11.5 µM]. The activity, negative = inhibition in experiment [5] is 0.542% [at 11.6 µM]. Also, the redox activity (% of DA3003) in experiment [6] is -5.92% [at 11.5 µM].
In the case of `C=C1C(=O)O[C@@H]2CC(C)=C([C@@H](C)CCCOC(C)=O)[C@@H](O)[C@H]12`, the Potency result in experiment [1], in experiment [2], in experiment [3], in experiment [5] and in experiment [6] was “inactive” each time. The Potency in experiment [4] is 16.5 µM (active).
For `O=C(/C=C/N1C[C@@H]2C[C@@H]1CN2c1ccccn1)c1ccccc1O`, the Potency result in experiment [1], in experiment [2], in experiment [3], in experiment [4] and in experiment [5] was “inactive” each time.
On to `CC1C2=CC(=O)OC2(O)CC2C1C(OC(=O)c1ccccc1)C(OC(=O)c1ccccc1)C1(O)C2(C)CCC(O)C1(C)C(=O)O` (stereo not drawn), for which the Potency entry in experiment [1], in experiment [2], in experiment [3], in experiment [4], in experiment [5] and in experiment [6] was “inactive” each time.
As to `COc1cc(-c2ccc(O)cc2)c(OC)c(O)c1C1=CC(=O)OC1CC(=O)O` (stereo not drawn), the Potency result in experiment [1], in experiment [2], in experiment [3], in experiment [4], in experiment [5] and in experiment [6] was “inactive” each time.
Consider `Cc1cc(=O)oc2cc(NC(=O)[C@H](CCC(=O)O)NC(=O)[C@H](CC(C)C)NC(=O)[C@H](CC(C)C)NC(=O)OCc3ccccc3)ccc12` (Cbz-Leu-Leu-Glu-{AMC}), for which the Potency in experiment [1] and in experiment [2] was 22.7 µM (active) in each case. Further, the Potency result in experiment [3], in experiment [4] and in experiment [5] was “inactive” throughout.
For the compound `COC(=O)C(CC1CCCC1)c1ccc(S(C)(=O)=O)cc1` (stereo not drawn), the Potency result in experiment [1], in experiment [2], in experiment [3], in experiment [4], in experiment [5] and in experiment [6] was “inactive” in each case.
As for `COC(=O)[C@H](O)[C@H]1C(C)(C)[C@H](OC(C)=O)[C@@]2(O)C(=O)[C@]1(C)C1CC[C@]3(C)C(CC(=O)O[C@H]3c3ccoc3)[C@]13O[C@@H]32` (stereo partly drawn), the Potency entry in experiment [1], in experiment [2], in experiment [3], in experiment [4], in experiment [5] and in experiment [6] was “inactive” each time.
With `COc1cccc(Cn2ncc3c4sc(S(C)=O)cc4n(C)c3c2=O)c1` (stereo not drawn), the Potency result in experiment [1], in experiment [2], in experiment [3], in experiment [4], in experiment [5] and in experiment [6] was “inactive” throughout.
For the compound `C#CCCCn1cc(-c2cccc3c2N[C@@H](C)CC(=O)N3)cn1`, the Potency result in experiment [1], in experiment [2], in experiment [3], in experiment [4], in experiment [5] and in experiment [6] was “inactive” in each case.
Take `C[C@@H]1CC2OC(=O)C3=C2C(CCC3O)[C@@]12C[C@@H](c1ccoc1)OC2=O` (stereo partly drawn): the Potency entry in experiment [1], in experiment [2], in experiment [3], in experiment [4], in experiment [5] and in experiment [6] was “inactive” in each case.
On to `FC(F)(F)Oc1ccc(-c2ccc3nnc(C(F)(F)F)n3c2)cc1`, for which the Potency result in experiment [1], in experiment [2], in experiment [3], in experiment [4], in experiment [5] and in experiment [6] was “inactive” throughout.
`CC1(C)CC[C@]2(C(=O)O[C@@H]3O[C@H](CO)[C@@H](O)[C@H](O)[C@H]3O)CC[C@]3(C)C(=CCC4[C@@]5(C)CC[C@H](O[C@H]6O[C@H](CO)[C@@H](O)[C@H](O[C@@H]7O[C@H](CO)[C@@H](O)[C@H](O)[C@H]7O)[C@H]6O)C(C)(C)C5CC[C@]43C)[C@@H]2C1` (stereo partly drawn): the Potency result in experiment [1] and in experiment [2] was “inactive” each time. The activity change, negative = inhibition in experiment [3] is 0.281% [at 11.6 µM]. Besides, in experiment [4], the activity change, negative = thiol reactive was 168% [at 11.5 µM]. Besides, the activity, negative = inhibition in experiment [5] was -0.923% [at 11.6 µM]. Also, in experiment [6], the redox activity (% of DA3003) is 12.2% [at 11.5 µM].
Regarding `CC1(C)O[C@H]2CC(=O)OC[C@@]23C1=C(O)C(=O)[C@]1(C)C3CC[C@@]2(C)[C@H](c3ccoc3)OC(=O)[C@H]3O[C@]321` (stereo partly drawn), the Potency result in experiment [1], in experiment [2], in experiment [3], in experiment [4], in experiment [5] and in experiment [6] was “inactive” in each case.
For `CC1(C)C[C@@H]2[C@H](C1)[C@@]1(C)C[C@]13C(O)OC[C@]3(O)[C@H]2O` (stereo partly drawn), the Potency result in experiment [1], in experiment [2], in experiment [3], in experiment [4], in experiment [5] and in experiment [6] was “inactive” each time.
Consider `COC(=O)CCC1(C)C(C(C)(C)O)C(O)CC2(C)Oc3c(C)c4c(c(OC)c3CC21)C(=O)OC4` (stereo not drawn), for which the Potency result in experiment [1], in experiment [2], in experiment [3], in experiment [4], in experiment [5] and in experiment [6] was “inactive” throughout.
`C[C@@H]1C[C@@H](O)[C@@]23CO[C@]2(CO)CCC[C@@H]3[C@@]12C[C@@H](c1ccoc1)OC2=O`: the Potency result in experiment [1], in experiment [2], in experiment [3], in experiment [4], in experiment [5] and in experiment [6] was “inactive” each time.
As for `Cc1cn(-c2cc(NC(=O)c3ccc(C)c(Nc4nccc(-c5cnccn5)n4)c3)cc(C(F)(F)F)c2)cn1`, the Potency result in experiment [1], in experiment [2], in experiment [3], in experiment [4], in experiment [5] and in experiment [6] was “inactive” throughout.
